Source: PubChem (National Center for Advancing Translational Sciences (NCATS))
CHX counter: Cycloheximide Counterscreen for Small Molecule Inhibitors of Shiga Toxin | cell reporter, cycloheximide protein synthesis inhibition counterscreen | max response, % | actives 12% (n = 300,000) | AID 2314, 2010; in the data active = max response mostly above about 13%, no sharp cut-off; inactive = mostly below about 14%; also: read at 38.3 µM for the half of the compounds with a filed dose; 0% is about no effect
AmpC inh detg: qHTS Inhibitors of AmpC Beta-Lactamase (assay with detergent); P00811; AmpC hydrolysis of nitrocefin, absorbance 480 nm, 0.01% Triton; Potency, µM (top dose mostly 114 µM), without a hit: top-dose activity change, negative = inhibition, actives largely listed as inhibitors; actives 0.041% (n = 370,000); AID 485294, 2010;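 also: potency is read from the fitted curve at half-maximal effect; 0% = no-compound wells and -100% = no-enzyme wells; nearly all actives have a fitted effect of over 25% in size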
Target sequence (P00811 whole entry, looked up): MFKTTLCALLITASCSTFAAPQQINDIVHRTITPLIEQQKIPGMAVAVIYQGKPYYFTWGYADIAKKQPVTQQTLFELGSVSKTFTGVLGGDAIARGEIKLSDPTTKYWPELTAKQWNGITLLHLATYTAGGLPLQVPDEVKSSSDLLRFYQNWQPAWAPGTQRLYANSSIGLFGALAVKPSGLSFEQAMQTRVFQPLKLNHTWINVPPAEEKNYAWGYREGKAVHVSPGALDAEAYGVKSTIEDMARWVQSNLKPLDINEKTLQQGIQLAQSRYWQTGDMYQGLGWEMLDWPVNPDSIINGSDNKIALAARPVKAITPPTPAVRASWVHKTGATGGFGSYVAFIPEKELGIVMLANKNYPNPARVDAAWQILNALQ
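AmpC (5.3 nM in the dispensed reagent) in 20 mM phosphate pH 7.0 with 0.01% (detergent screen) or 0.0001% Triton X-100 was preincubated with compounds for 15 min at room temperature. Nitrocefin was then added from an 800 uM solution, and hydrolysis was followed at 480 nm.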
SARS PLP yeast: qHTS of Yeast-based Assay for SARS-CoV PLP. S. cerevisiae expressing SARS-CoV PLpro, growth rescue. Potency, µM (series often up to 32.9 µM), for inactives: top-dose activity, positive = growth rescue, actives largely listed as activators. actives 0.19% (n = 330,000). AID 485353, 2010; calls by dose curve; also: potency is read from the fitted curve at half-maximal effect; 0% is about no effect; nearly all actives have a fitted effect of over 55% in size
AMA1-RON2 inh: qHTS for Inhibitors of AMA1-RON; Towards Development of Antimalarial Drug Lead: Primary Screen; Potency, µM (titrated, usually from 58.2 µM), for the others: top-dose activity change, negative = inhibition, usual class: inhibitors; AlphaScreen AMA1-biotinylated RON2 peptide binding; actives 0.2% (n = 360,000); Plasmodium falciparum AMA1 (3D7) - RON2 peptide interaction;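 also: potency is read from the fitted curve at half-maximal effect; 0% = vehicle wells and -100% = peptide control; nearly all actives have a fitted effect of over 45% in size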
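AMA1 (3D7) with his tag at 25 nM final met compounds first, then biotinylated RON2 peptide at 25 nM; detection used donor plus acceptor beads, 10 µg/mL apiece, read by AlphaScreen after 30 min at room temperature.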
Shiga inhibitor: A qHTS for Small Molecule Inhibitors of Shiga Toxin. inhibition, % at 38.7 µM. actives 9.2% (n = 290,000). Vero cells, Shiga toxin protein synthesis inhibition reporter; in the data active = inhibition mostly above about 28%, no sharp cut-off; inactive = mostly below about 43%; also: 0% is about no effect
AmpC no deterg: qHTS Inhibitors of AmpC Beta-Lactamase (assay without detergent) | AmpC nitrocefin hydrolysis, absorbance 480 nm, 0.0001% Triton | Potency, µM (highest dose often 57.1 µM), inactives show top-dose activity change, negative = inhibition, hits mostly inhibitors | actives 0.52% (n = 330,000) | AID 485341, 2010;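 also: potency is read from the fitted curve at half-maximal effect; plate controls were no compound for no effect and no enzyme for full effect; nearly all actives have a fitted effect of over 20% in size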
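20 mM phosphate pH 7.0 + 0.01% (detergent screen) or 0.0001% Triton X-100; 5.3 nM AmpC reagent; cpd preinc 15 min RT; nitrocefin (800 uM stock) to start; A480 q20 s × 4 min; Activity was normalised to no-enzyme and no-compound control wells.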
* = called active by the depositor; i = inactive; ? = inconclusive; / = no result shown; [ ] = remark or other dose. This is one part of a sample in which hits are shown more often than they occur. Unless noted, calls follow the shape of the dose curve; as a rule, active = well fitted curve in the direction sought with a large enough effect; inconclusive = small, poorly fitted or top-dose-only effect, or another doubt; inactive = no such curve, though single readings can be large; an effect the other way counts as inactive or inconclusive.

SMILES | CHX counter | AmpC inh detg | SARS PLP yeast | AMA1-RON2 inh | Shiga inhibitor | AmpC no deterg
COc1ccc(C)cc1S(=O)(=O)N(CC(=O)Nc1ccc2c(c1)OCCO2)Cc1ccccc1 | 9.8* | 4% | 1% | -9% | 15 | -15%
CCCOC(=O)Nc1nnc(CCC)s1 | 13 | 2% | ? | 0% | 40 | -13%
CCOC(=O)C1CCCN(Cc2cc(=O)oc3cc(C)ccc23)C1 (stereo not given) | 44* | 9% | -7% | 16% | 69* | 54%
Cc1ccc2nc(-c3ccc(NC(=O)CN4C(=O)NC(C)(c5ccc(OC(F)F)cc5)C4=O)cc3)sc2c1 (stereo not given) | 30* | 3% | 22% | -16% | 99* | -6%
COc1cccc(C(=O)NC2=NCCS2)c1OC | 31* | -2% | 1% | 6% | 63* | -7%
NC(N)=N/N=C/c1cc([N+](=O)[O-])ccc1O | 12* | ? | ? | 79% | 11 | -11%
Cc1ccc2c(c1)cc1c(=O)[nH]ncn12 | 8 | -11% | 2% | -3% | 88* | -8%
COC(=O)c1ccc(Cn2c(C)c(C(=O)NCc3cccc(C(F)(F)F)c3)sc2=O)o1 | / | / | / | -2% | / | /
COc1cccc(-c2cc(C(=O)NCc3ccc(F)cc3)no2)c1 | / | -3% | / | / | / | /
Cc1ccc(C)c2[nH]c(=O)c(CCNC(=O)C(C)(C)C)cc12 | 8 | -4% | 13% | -4% | -7 | 40µM*
CC(=O)Nc1ccc2c(c1)nc(CCNC(=O)c1ccccc1)n2C | -2 | ? | 18% | 1% | 6 | 15%
CCC(c1nnnn1C(C)(C)C)N(Cc1cccs1)Cc1cc2cc(C)c(C)cc2n2nnnc12 (stereo not given) | / | / | / | -4% | / | /
CCCOc1ccc(C(=O)Nc2ccc(Cl)cn2)cc1 | 30* | 1% | -19% | 17% | 77* | -31%
CC(C)c1ccc(N(C(=O)CNC(=O)c2ccco2)C(C(=O)NC2CCCC2)c2cccnc2)cc1 (stereo not given) | -5 | -11% | 5% | -9% | -7 | 80%
CCCn1c(CNc2ccc(Br)cc2)nc2ccccc21 | 17* | -16% | -23% | 22% | 39 | -33%
CCCNC(=O)CS(=O)(=O)c1ccccc1 | 10* | ? | 2% | -12% | 16 | -1%
CCCCCC(=O)N/N=C/c1ccccc1[N+](=O)[O-] | 19* | -15% | 0% | 5% | 36 | -4%[11.4 µM]
CCCCCCCSc1nnc(N)s1 | 14* | -1% | -3% | 18% | 44* | -24%
O=C(COC(=O)CNC(=O)c1ccccc1)Nc1nnc(-c2ccccc2)o1 | / | -2% | -2% | 104% | / | -14%
CCCCc1ccc(-c2ccc(C)cc2O)nc1 | 25* | -14% | 6% | 58% | 58* | -21%
CC1CC(C)CN(S(=O)(=O)c2ccc(C(=O)N3CCOCC3)cc2)C1 (stereo not given) | -2 | -2% | -3% | -1% | 17 | 12%
CCOc1ccc(NC(=S)N=Nc2c(O)[nH]c3ccccc23)cc1 | 13* | -3% | -3% | 49% | 14 | -57%
COc1ccc2c3c(cccc13)OCC2=O | 15 | -16% | -5% | 10% | 16 | -21%
C/C(=N\NC(=O)C(N)=O)c1ccc(O)cc1O | 16* | -4% | 11% | 101% | 21 | -20%
COc1ccc(N2CCN(c3oc(COc4ccc(Cl)cc4Cl)nc3C#N)CC2)cc1 | 10 | ? | -18% | 25µM* | 6 | -19%
SMILES | CHX counter | AmpC inh detg | SARS PLP yeast | AMA1-RON2 inh | Shiga inhibitor | AmpC no deterg
CC1CCCC(C)N1CCCNC(=O)c1ccc2c(c1)NC(=O)c1ccccc1S2 (stereo not given) | 9 | 2% | -2% | -1% | -2 | 16%
N/C(=N\OC(=O)c1ccc2c(c1)OCO2)c1cccc(Br)c1 | 30* | -7% | -6% | 0% | 87* | -38%
Cc1cc(NC(=O)c2ccc(C)c([N+](=O)[O-])c2)no1 | 31 | 1% | 2% | 13% | 32* | -13%
Cc1ccccc1Cn1cc(NC(=O)c2nn(C)cc2Cl)cn1 | 17 | 5% | 20% | -6% | 28* | -20%
O=C(c1nnc(-c2ccccc2)o1)C1CC1 | 37* | ? | 2% | 0% | 97* | -19%
Nc1nc(CN2CCN(c3ccccc3F)CC2)nc(Nc2ccc3c(c2)OCCO3)n1 | -4 | 2% | 0% | ? | -16 | 8%
CC(=O)c1ccc(COC(=O)c2cc3ccccc3oc2=O)cc1 | 25* | -12% | 0% | -5% | 22 | -28%
O=C(CCN1CCOCC1)NNC(=O)c1ccc([N+](=O)[O-])cc1[N+](=O)[O-] | / | / | 4% | 10% | / | -14%
O=C(Nc1ccc2c(c1)CCC2)C1CCCO1 (stereo not given) | 39* | 0% | -3% | 2% | 53* | -13%
Cc1[nH]c2ccc(C(=O)N3CCC(C(N)=O)CC3)cc2c1C | / | / | 6% | 5% | / | -10%
C[C@H](NC(=O)c1[nH]cnc1C(=O)Nc1ccccc1F)c1ccccc1 | / | / | / | 128% | / | /
CNC(=O)/C(C#N)=C/c1ccc(-c2ccccc2[N+](=O)[O-])o1 | 36* | -12% | -2% | -10% | 35 | -28%
C=CCn1c(C)cc(C(=O)CSc2nnc(Cc3ccccc3)o2)c1C | 31* | -13% | ? | -5% | 53 | -13%
C[C@H](O)C#Cc1cnc2c(c1)C(=O)N([C@H](C)CO)C[C@@H](C)[C@H](CN(C)C(=O)Nc1ccc(C(F)(F)F)cc1)O2 | / | / | / | 0% | / | /
O=C(Nc1cccnc1)c1ccc(-c2cc(Cl)ccc2Cl)o1 | 22* | -3% | -3% | -1% | 49 | -8%
Cc1ccc(Cl)cc1N1CCN(C(=O)C2CCC(=O)N(C3CCCCCC3)C2)CC1 (stereo not given) | -2 | -3% | -4% | 0% | 1 | 20%
Cc1cc(C)n(CC(O)COc2ccc(Cl)cc2Cl)n1 (stereo not given) | 30* | ? | -4% | -1% | 29* | 40%
CC(=O)c1sc(Nc2ccccc2)nc1C | / | / | / | 0% | / | /
COc1ccc(C(CNC(=O)c2cc3c(s2)CCC(C)C3)N2CCOCC2)cc1 (stereo not given) | / | ? | -2% | 6% | / | 201%
Cc1ncc(CN2CCCC(C(=O)Nc3ccc(-c4ccco4)cc3)C2)n1C (stereo not given) | 1 | 7% | 1% | -10% | -11 | 32%
Cc1cc(C(=O)COC(=O)c2ccc(O)cc2)c(C)n1CC(F)(F)F | / | -5% | -2% | -7% | / | -26%
CC(=O)c1ccc(C)cc1OC(=O)c1cccc(F)c1 | -3 | 8% | 4% | -7% | 1 | -17%
Cc1ccc(NC(=O)c2cc(S(=O)(=O)N3CCCCC3)c[nH]2)cc1F | -2 | -15% | -8% | 5% | -6 | -27%
CC(=O)Nc1ccc2nc(SCC(=O)Nc3ccc(N4CCOCC4)c(Cl)c3)sc2c1 | 69* | -2% | 5% | 10% | 98* | 70%
COc1c(C)cccc1C(=O)NC(=S)Nc1ccccc1N1CCCC1 | 30* | 5% | -3% | -2% | 12 | -31%
